Results reported in ChEMBL document CHEMBL3433997, “St. Jude Leishmania screening dataset” (2016).

Assays:
Format in all cases: functional
[1] = target: Solute carrier family 2, facilitated glucose transporter member 1 (Homo sapiens) (UniProt P11166); assay: ST_JUDE_LEISH: Cytotoxicity at 2uM final concentration against transgenic Leishmania Mexicana promastigotes LmGLUT1 that are glucose transport deficient and complemented with the human glucose transporter GLUT1. Activity is measured by DNA content using SYBR green in vitro
[2] = target: Hexose transporter 1 (Plasmodium falciparum) (UniProt O97467); assay: ST_JUDE_LEISH: Cytotoxicity at 2uM final concentration against transgenic Leishmania Mexicana promastigotes LmPfHT that are glucose transport deficient and complemented with the Plasmodium falciparum hexose transporter. Activity is measured by DNA content using SYBR green in vitro
[3] = target: Glucose transporter (Leishmania mexicana) (UniProt O61059); assay: ST_JUDE_LEISH: Cytotoxicity at 2uM final concentration against transgenic Leishmania Mexicana promastigotes LmGT2 that are glucose transport deficient and complemented with the L. Mexicana glucose transporter 2. Activity is measured by DNA content using SYBR green in vitro

Solute carrier family 2, facilitated glucose transporter member 1 (Homo sapiens), sequence (P11166 whole entry): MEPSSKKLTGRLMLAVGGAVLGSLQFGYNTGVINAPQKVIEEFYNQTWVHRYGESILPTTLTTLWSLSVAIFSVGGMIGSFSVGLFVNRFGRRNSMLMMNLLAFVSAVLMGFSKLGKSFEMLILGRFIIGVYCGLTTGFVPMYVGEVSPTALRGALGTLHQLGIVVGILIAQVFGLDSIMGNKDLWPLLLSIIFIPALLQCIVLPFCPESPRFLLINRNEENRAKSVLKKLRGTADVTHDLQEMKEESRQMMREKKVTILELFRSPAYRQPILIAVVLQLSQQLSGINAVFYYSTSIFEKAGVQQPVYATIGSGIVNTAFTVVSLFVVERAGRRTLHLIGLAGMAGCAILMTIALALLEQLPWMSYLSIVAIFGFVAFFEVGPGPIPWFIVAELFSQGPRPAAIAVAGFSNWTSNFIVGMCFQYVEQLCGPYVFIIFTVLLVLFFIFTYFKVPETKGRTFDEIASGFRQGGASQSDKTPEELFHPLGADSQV

## Cc1cc(N)c2cc(NC(=O)/C=C/c3ccc([N+](=O)[O-])cc3)ccc2n1
[1]
  inhibition: 3.11%
[2]
  inhibition: 1.19%
[3]
  inhibition: 0.94%

## CCN(CC)CCN(Cc1ccc(-c2ccc(C(F)(F)F)cc2)cc1)C(=O)c1ccc(-c2ccc(C#N)cc2)cc1
[1]
  inhibition: 2.48%
[2]
  inhibition: 0.49%
[3]
  inhibition: 2.37%

## CC1(C)CC2CC(C)(CN2C(=O)c2cc(C(C)(C)C)nn2Cc2ccccc2)C1 (stereo unspecified)
[1]
  inhibition: 7.67%
[2]
  inhibition: 7.75%
[3]
  inhibition: 5.94%

## O=C(NCCCc1ccccc1)c1ccc(O)c(-c2cc(Cl)cc(Cl)c2)c1
[1]
  inhibition: 4.73%
[2]
  inhibition: 4.32%
[3]
  inhibition: 3.61%

## CC(C)(C)c1cc(C(=O)Nc2cccnc2)cc(C(=O)Nc2cccnc2)c1
[1]
  inhibition: 2.58%
[2]
  inhibition: 1.97%
[3]
  inhibition: 2.38%

## CN1CCN(c2ccc(Nc3nccc(-c4cnn5ncccc45)n3)cc2Cl)CC1
[1]
  inhibition: 90.6%
[2]
  inhibition: 95.1%
[3]
  inhibition: 83.8%

## Cc1onc(-c2c(Cl)cccc2Cl)c1C(=O)NC1=NC(C)(C)ON1c1ccccc1
[1]
  inhibition: 5.88%
[2]
  inhibition: 5.44%
[3]
  inhibition: 4.86%

## CC(C)C[C@@H](CNC[C@H](CC(C)C)NC(=O)OC(C)(C)C)NC(=O)OC(C)(C)C
[1]
  inhibition: -0.36%
[2]
  inhibition: -2.4%
[3]
  inhibition: -0.19%

## O=C(NCCCCCN1CCC(c2c[nH]c3ccccc23)CC1)Nc1cccc(C(F)(F)F)c1
[1]
  inhibition: -1.78%
[2]
  inhibition: -2.05%
[3]
  inhibition: -2.66%

## c1cc(COc2ccc(C3=NCCN3)cc2)nc(COc2ccc(C3=NCCN3)cc2)c1
[1]
  inhibition: 4.95%
[2]
  inhibition: 5.66%
[3]
  inhibition: -0.59%

## CC(C)COc1ccc(Cl)cc1Cc1ccc(-c2nc3ccc(F)cc3[nH]2)o1
[1]
  inhibition: 1.83%
[2]
  inhibition: 0.95%
[3]
  inhibition: -0.47%

## Cc1cccc2nc(-c3cccc(-c4cccc(NC(=O)c5ccc(C(N)=O)cc5)c4)c3)[nH]c12
[1]
  inhibition: 0.33%
[2]
  inhibition: 1.11%
[3]
  inhibition: 1.3%
